# Measurements: ChEMBL document CHEMBL4513216, “Probing the Open Global Health Chemical Diversity Library for Multistage-Active Starting Points for Next-Generation Antimalarials” (ACS Infect Dis, 2020)
# The whole screen tested about 69,000 compounds, of which about 8,600 (12%) showed an effect of 50% or more. Many of the other results were omitted from the sample, so strong results are more common in it than they were.
# System: Plasmodium berghei
# Experiment: Screen against P. berghei liver stage (PbLuc), transformed with Luciferase, at 10uM
# Assay type: functional, HepG2
# Details: tested at 10 uM
row,SMILES,INHIBITION
1,CCCn1nnnc1COC(=O)C1COc2ccccc2O1 (stereo unspecified),49%
2,c1ccc(OCc2nnc3n2CCN(CC2CCOCC2)C3)nc1,43.2%
3,CN(Cc1cc(C2CC2)[nH]n1)C(=O)c1ccccc1C1CCNC1 (stereo unspecified),51.3%
4,COCCN1Cc2ccccc2C2(CCN(C(=O)c3ccno3)CC2)C1,-1.36%
5,CCc1cnc(N2CCCC(CCC(N)=O)C2)nc1 (stereo unspecified),17.9%
6,COc1ccc(Cl)cc1Nc1nc(N)c(C(C)=O)s1,9.32%
7,CNC(=O)CN1CCC(CN(C)CCSc2ccccc2)CC1,-70.7%
8,O=C(NCc1nnc2n1CCC2)c1ccc(Br)s1,49.4%
9,CC(C)C(=O)N1CCCC2(CC(C(=O)NCc3cccnc3)=NO2)C1 (stereo unspecified),8.67%
10,Cc1ccc(F)cc1-n1c(CCCN2CCOCC2)n[nH]c1=O,39.4%
11,CCOC(C)c1nccn1Cc1cc(C)on1 (stereo unspecified),26.4%
12,CCc1ncc2c(n1)CN(CCCc1nc3ccccc3o1)CC2,38.5%
13,Cc1nccn1C1CCCN(C(=O)C2=NN(C)C(=O)CC2)C1 (stereo unspecified),51.6%
14,Cc1cccc(C(=O)N(C)Cc2cc(Br)cs2)n1,37.1%
15,COCCN(C)C(C)c1cccc(S(N)(=O)=O)c1 (stereo unspecified),-29.8%
16,Cc1nn(C)c(N(C)C)c1CNCC(O)COc1ccccc1 (stereo unspecified),-56.9%
17,Cn1nccc1C(=O)N1CCCC1c1[nH]ncc1C(N)=O (stereo unspecified),-31%
18,O=c1cc(Cn2cncn2)nc2n1CCCN(CCN1CCCC1)C2,16.6%
19,Cc1nn(C)cc1S(=O)(=O)NCC(c1ccccc1)N1CCCCCC1 (stereo unspecified),36.7%
20,O=C(c1ccncc1Cl)N1CCN(Cc2ccco2)C(CCO)C1 (stereo unspecified),16.2%
21,CC1CCCN(C(=O)c2ccc(-c3ccco3)o2)C1 (stereo unspecified),-22.2%
22,COCC1CN(C(=O)c2ccnnc2)Cc2c1cnn2C (stereo unspecified),48.3%

row,SMILES,INHIBITION
1,C[C@@H]1CN(C(=O)c2ccccc2F)C[C@]12CCN(CCN(C)C)C2=O,11.2%
2,NC(=O)C1CCN(c2nccc(-c3c[nH]nc3C3CCCCC3)n2)CC1,57.5%
3,COc1ncccc1NC(=O)C1CCOCC1,43.3%
4,N#CC1COCCN1C(=O)c1ccc2cc[nH]c2c1 (stereo unspecified),53.3%
5,O=C(NC1CC1)N1CCOCC2(CCN(Cc3cccs3)C2)C1 (stereo unspecified),-0.371%
6,Cc1cnn(CC2CN(c3ncnc4ccccc34)CCO2)c1 (stereo unspecified),64.4%
7,CCO[C@H]1CN(CC2CCOCC2)[C@@H]2CCCO[C@H]12,38.5%
8,CCc1cnc(N2C[C@@H](NC(=O)c3cscn3)[C@H]3COC[C@H]32)nc1,-82.5%
9,COC(=O)CN1CCCN(C(=O)CCOc2cccc(C)c2C)CC1,29.7%
10,Cc1noc2nc(C3CCN(Cc4ccccn4)CC3)cc(C(F)F)c12,47.1%
11,O=C(NC1CCCN(Cc2c(F)cccc2F)C1)c1cnccn1 (stereo unspecified),23.7%
12,CN1CCN(Cc2ccccc2CNC(=O)c2cc(Cl)ccc2F)CC1,63.3%
13,O=C(CN1CCCC1)N1CCCC(CNS(=O)(=O)Cc2ccccc2)C1 (stereo unspecified),51.3%
14,N#CCCCN1CCCC1Cc1ccccc1 (stereo unspecified),53.6%
15,CC(C)C(=O)Nc1cccc(C(=O)Nc2ccccn2)c1,8.99%
16,O=C(c1ccc2[nH]nnc2c1)N1CC[C@H](O)[C@]2(CCCO2)C1,1.62%
17,O=C(CCN1C(=O)CCC1=O)Nc1ccc(Cl)cc1,67.2%
18,N#Cc1ccc(F)cc1Cn1cnc(C2CCC2)cc1=O,-22.3%
19,Cc1ccsc1CNC1CCCc2c1cnn2C (stereo unspecified),-2.19%
20,Cc1cc(-c2nn(C)c(Cl)c2CN2Cc3ccccc3C(O)C2)no1 (stereo unspecified),51.8%
21,O=C1CC(c2cccs2)Cc2nc(O)c(C(=O)N3CCCC3)cc21 (stereo unspecified),-60.7%
22,COC(=O)C(C)(C)NC(=O)C1CC(=O)N(CC(C)C)C1 (stereo unspecified),-22.1%

row,SMILES,INHIBITION
1,CCOc1cccc(CNc2cnn(CC(C)C)c2CC)c1,39.5%
2,Cc1nc(C(C)NC(=O)c2cn(CCC3CCCCC3)nn2)n[nH]1 (stereo unspecified),5.75%
3,CS(=O)(=O)NC[C@]12COC[C@H]1CN(Cc1ccc3c(c1)OCO3)C2,38.5%
4,c1ccc(CCN2CCCC2c2ccnc(Nc3cnccn3)n2)cc1 (stereo unspecified),25.8%
5,COC(=O)N1CCCN(Cn2nc(C)c(Br)c2C)CC1,13%
6,Cc1noc(C)c1CNC(=O)Nc1ccc(N2CCSCC2)cc1,7.93%
7,O=C(c1ccc2[nH]cnc2c1)N1CCCC1Cn1cccn1 (stereo unspecified),-0.514%
8,c1ccc(-c2noc(CCCN3CCCC3Cn3cccn3)n2)cc1 (stereo unspecified),45.7%
9,CC(C)Cn1cnc(S(=O)(=O)NCCc2nnc3ccccn23)c1,12%
10,Cc1cc(CN2CC[C@H]3C[C@@H](c4nccs4)O[C@@H]3C2)no1,57.9%
11,CCN1C(=O)CCCC12CCCN(C(=O)c1sccc1C)C2 (stereo unspecified),-17.1%
12,Cc1noc(C(C)C)c1C(=O)NCCN1CCCCCC1=O,11.6%
13,Cc1ccc(CN2C[C@@H](OCc3csc(C)n3)[C@H]3COC[C@H]32)s1,-14.4%
14,CCCn1ncc(CN(Cc2cccnc2)Cc2ccsc2)c1C,22.9%
15,CN1CCN(C2CCN(Cc3cn4ccccc4n3)CC2)C1=O,-22.3%
16,O=C(c1ccc(-c2ccsc2)nc1)N1CCCN(C2CCCCC2)CC1,14.4%
17,O=C(c1ccc(F)cc1)N1C[C@H]2CCC[C@@]2(COCc2ccccn2)C1,40.9%
18,O=S(=O)(N1CCOCC1)N1CCOC(CCc2ccccc2)C1 (stereo unspecified),-23.4%
19,COc1ccc(CNC(=O)CCc2c(C)noc2C)cc1F,-4.93%
20,CC(O)c1cccc(Nc2nc(NCCO)c3ccccc3n2)c1 (stereo unspecified),44.9%
21,Cc1nc(C2CCCN2Cc2cc(Cl)c3c(c2)OCCCO3)no1 (stereo unspecified),52.2%
22,Cc1csc(C2CCCN(C(=O)Cn3ccccc3=O)C2)n1 (stereo unspecified),-17.6%

row,SMILES,INHIBITION
1,O=c1c2c(ncn1CCO)nc1n2CCC1,1.98%
2,CC1=N[C@@]2(CC[C@@H]3CN(Cc4ccccc4C)C[C@@H]32)C(=O)N1CC1CC1,28.4%
3,COC(=O)c1ccc(N2CCN(C(=O)c3ccc(O)nc3)C(C)C2)cc1 (stereo unspecified),2.97%
4,NCCN1C(=O)CC[C@H]2CN(Cc3ccc4occc4c3)CC[C@H]21,30.3%
5,Cc1ccc(CNCc2nnc3n2CCCC3C(F)(F)F)o1 (stereo unspecified),4.92%
6,CSc1[nH]nc(NC(=O)c2cccs2)c1C#N,24.2%
7,COc1ccc(Cl)cc1C(=O)N1CCOC2(CNCCOC2)C1 (stereo unspecified),16.8%
8,COc1cc(CCC(=O)NC(C)(C)C)ccc1OCC(F)(F)F,-17.4%
9,CC(=O)c1c(C)nn(S(=O)(=O)c2ccc(Cl)cc2)c1C,-16.6%
10,CC(C)c1nc(C2CCCN(c3nccc(N4CCCC4)n3)C2)no1 (stereo unspecified),23.1%
11,O=C(NCCC1=CCCCC1)NC1CCCc2c1cnn2CCO (stereo unspecified),62%
12,CC(O)CC(C)(C)CNS(=O)(=O)c1cccc(Cl)c1C#N (stereo unspecified),53.5%
13,c1cc(-c2cscn2)cc(N2CCC(NCCc3cccs3)CC2)c1,75.5%
14,O=C1COC2(CCN(CC3CCOCC3)CC2)CN1Cc1ccccn1,27.4%
15,CCOC(=O)CNC(=O)N1CCOC(Cc2ccc(OC)cc2)C1 (stereo unspecified),-17.4%
16,Cn1cnc2c1CCN(Cc1csc(-c3ccccc3)n1)C2,23.6%
17,Cn1cc(-c2ncnc3c2CCN(CC2CCOC2)CC3)cn1 (stereo unspecified),25.8%
18,O=C(CCc1ccccc1)NCC1CCN(Cc2ccccc2)CC1,54.2%
19,Cc1cnn(C2(C(=O)O)CCN(Cc3oc4ccccc4c3C)CC2)c1,-0.613%
20,CC1CCCCN1C(=O)CCc1nnc(-c2ccccc2)o1 (stereo unspecified),51.5%
21,CC(C)N(C(=O)Cn1nnnc1CCc1ccccc1)C(C)C,37.7%
22,Cc1ccc(C)c(CC(=O)NC2CCS(=O)(=O)CC2)c1,41.5%

row,SMILES,INHIBITION
1,CCOCC1CN(C(=O)c2ccco2)Cc2cnn(CC)c21 (stereo unspecified),78.8%
2,Nc1ccc(C(=O)N2CCC(Oc3cccc(C(F)(F)F)c3)CC2)cn1,29.8%
3,COc1cc(-c2cnnc(NCCCOC(C)C)n2)cc(OC)c1OC,57.9%
4,CN1N=C(C(=O)NCCc2csc(-c3ccccc3)n2)CCC1=O,4.95%
5,Cc1nn(C)c(N(C)C)c1CNCC(O)c1ccccc1F (stereo unspecified),25.1%
6,c1cnn(CC2CCCN2Cc2ccc(-n3cccn3)cc2)c1 (stereo unspecified),41.2%
7,Cc1cc2c(N3CCCC(OCc4cccnc4)C3)ncnc2s1 (stereo unspecified),85.2%
8,Cc1csc2c(C3CCN(CCCOc4ccccc4)CC3)nc(C)n12,46.7%
9,COc1cccc(CC(=O)N2CCCN(c3ccnc(C)c3)CC2)c1,-1.25%
10,COC(=O)c1ccc(CN(C(C)C)C(C)C)o1,42.1%
11,c1ccc(CCCN2CC[C@H](c3nnc(-c4cccnc4)o3)C2)cc1,13.5%
12,CN(Cc1ccncc1)C1CCC[C@@H]2CN(c3ncccn3)C[C@H]12 (stereo partly specified),-22.7%
13,O=C(NCCNc1ncccn1)C1CC(=O)N(Cc2ccccn2)C1 (stereo unspecified),50.5%
14,Cc1ccc(CNCC(C)Oc2ccccn2)cc1 (stereo unspecified),-6.11%
15,Cc1nc(C)n(CC2CCCN2CC(=O)NC2CCOCC2)n1 (stereo unspecified),38.5%
16,Cc1ccc2cccc(C(=O)NCC3CCN(C(C)C)C3)c2n1 (stereo unspecified),50.1%
17,Cc1noc2nc(C3CCN(CC4=CCCOC4)CC3)cc(C(F)F)c12,39.8%
18,Cc1cnn(CCCn2ncc(N3CCC(CN)C3)cc2=O)c1 (stereo unspecified),66.5%
